The text below walks through data of PubChem BioAssay (NCATS).

SMILES strings stand for the structures. Records with an inconclusive call do not appear. Unmarked numbers belong to inactive results. Active and inactive are the calls of the source. Calls follow the shape of the dose curve; as a rule, active = well fitted cell-killing curve with a large enough effect; inconclusive = small, poorly fitted or top-dose-only effect, or effect the other way; inactive = flat fitted curve, though single readings scatter.
% is scaled to controls: 0 for no effect and ±100 for the full control effect; potency is read from the fitted curve at half-maximal effect.

For the first assay, the system named is C33A. The assay is described as follows: Primary qHTS to identify gynecologic anti-cancer compounds using libraries of approved drugs and bioactive compounds (AID 1345084). Also: nearly all actives have a fitted effect of over 55% in size. The conditions noted are these: Gynecologic cancer cell panel viability, ATPlite luminescence, 48 h; series mostly up to 57.5 µM; activity change, negative = cytotoxicity: at the top concentration. Summed up:
(§1)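 Cells, 1,000 per well, plated 16 h, then exposed 48 h at 37 C to compounds. Viability by ATPlite luminescence after 15 min at room temperature.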
On the technique in general: qHTS replaces the single test concentration by a dilution series.
On to `CC(=O)O[C@@H]1[C@H](O[C@@H]2OC[C@](O)(CO)[C@H]2O)[C@@H](O[C@@H]2O[C@@H](C)[C@H](O)[C@@H](O)[C@H]2O)[C@H](OC(=O)[C@]23CCC(C)(C)C[C@H]2C2=CCC4[C@@]5(C)C[C@H](O)[C@H](O[C@@H]6O[C@H](C(=O)O)[C@@H](O)[C@H](O)[C@H]6O)[C@@](C)(C(=O)O)C5CC[C@@]4(C)[C@]2(C)CC3)O[C@@H]1C` (some centres undefined), for which the activity change, negative = cytotoxicity is -3.02% [at 11.6 µM].

Turning to `Nc1ccn([C@@H]2C(F)=C(CO)[C@@H](O)[C@H]2O)c(=O)n1`, the “activity change, negative = cytotoxicity” value is -24.4%.

With `Cc1nnc(C(C)C)n1C1CC2CCC(C1)N2CCC(NC(=O)C1CCC(F)(F)CC1)c1ccccc1` (centres undefined), the “activity change, negative = cytotoxicity” value is 0.768%.

Take `COC1CCCC/C(C)=C/C2C=C(C)C(C)C3C(CC(C)C)NC(=O)C23C(=O)C1` (centres undefined): the “activity change, negative = cytotoxicity” value was 4.55% [at 25.3 µM].

For `CON(C)C(=O)N1N=C(c2cc(F)ccc2F)S[C@@]1(CCCN)c1ccccc1`, the “activity change, negative = cytotoxicity” value is -37%.

As for `CN1CCC(c2c[nH]c3ccc(NC(=O)c4ccc(F)cc4)cc23)CC1`, the “activity change, negative = cytotoxicity” value is 8.51%.

Regarding `NCc1ccc(OCCCc2sc(-c3ccc4c(c3)/C(=N/Nc3nc5ccccc5s3)CCC4)nc2C(=O)O)cc1`, the “activity change, negative = cytotoxicity” value was 7.42%.

For `C=C1CCC2C(C)(C)CC(=O)CC2(C)C1CCC(C)CCOC(C)=O` (centres undefined), the “activity change, negative = cytotoxicity” value is 0.0654% [at 38.5 µM].

Consider `CCC(=O)O[C@]1(C(=O)CCl)[C@@H](C)C[C@H]2[C@@H]3C[C@H](F)C4=CC(=O)C=C[C@]4(C)[C@@]3(F)[C@@H](O)C[C@@]21C`, for which the “activity change, negative = cytotoxicity” value is 8.05%.

Turning to `C=CCc1ccc(O[C@@H]2O[C@H](CO)[C@@H](O)[C@H](O)[C@H]2O)c(OC)c1`, the “activity change, negative = cytotoxicity” value was -1.2% [at 38.5 µM].

For `CC(=O)c1cnc2ccc(-c3cc(Cl)c(O)c(Cl)c3)nc2c1NC1CCC(CN(C)C)CC1` (centres undefined), the Potency was 0.224 µM (active).

Consider `Cc1nc2c(-c3cnc(N)nc3)nc(N3CCOCC3)nc2n1C(C)C`, for which the Potency was 1.41 µM (active).

Turning to `CC1=CC(=O)C[C@H]2[C@@H]1CC[C@@H](C)[C@]21CO[C@H](c2ccoc2)C1=O`, the “activity change, negative = cytotoxicity” value was -6.4% [at 38.5 µM].

Regarding `CC(C)C1(O[C@@H]2O[C@H](CO)[C@@H](O)[C@H](O)[C@H]2O)CC=C(CO)CC1` (some centres undefined), the “activity change, negative = cytotoxicity” value was 11.4% [at 38.5 µM].

For the compound `Cc1cc(C)c(S(=O)(=O)N(Cc2ccc(-c3cccc(S(C)(=O)=O)c3)cc2)Cc2ccc(C(F)(F)F)o2)c(C)c1`, the “activity change, negative = cytotoxicity” value was -0.759%.

A further assay concerns CAOV3. Described as above. The conditions noted are these: Gynecologic cancer cell panel viability, ATPlite luminescence, 48 h; series mostly up to 57.5 µM; activity change, negative = cytotoxicity: at the top concentration. Summed up: as §1
(ATP-based viability assays read luminescence as a measure of living cells.)
Take `COc1cc2c(Nc3ccc(Cl)c(Cl)c3F)ncnc2cc1OCC1C[C@@H]2CN(C)C[C@@H]2C1` (some centres undefined): the Potency was 31.6 µM (active).

As for `O=C(Nc1cccnn1)N1CCC(=Cc2cccc(Oc3ccc(C(F)(F)F)cn3)c2)CC1`, the “activity change, negative = cytotoxicity” value is -8.42%.

As to `Nc1c(Br)cc(Br)cc1CNC1CCC(O)CC1` (centres undefined), the “activity change, negative = cytotoxicity” value is -22.8%.

Take `COc1cc(N2CCC(N(C)C)CC2)ccc1Nc1ncc(Cl)c(Nc2ccccc2P(C)(C)=O)n1`: the Potency is 3.55 µM (active).

Consider `NS(=O)(=O)OC[C@@H]1C[C@@H](n2ccc3c(N[C@H]4CCc5ccccc54)ncnc32)C[C@@H]1O`, for which the Potency was 0.631 µM (active).

For another assay, the system named is CASKI. The description is as above. The conditions noted are these: Gynecologic cancer cell panel viability, ATPlite luminescence, 48 h; series mostly up to 57.5 µM; activity change, negative = cytotoxicity: at the top concentration. Summed up: as §1
Turning to `CC(=O)O[C@@H]1[C@H](O[C@@H]2OC[C@](O)(CO)[C@H]2O)[C@@H](O[C@@H]2O[C@@H](C)[C@H](O)[C@@H](O)[C@H]2O)[C@H](OC(=O)[C@]23CCC(C)(C)C[C@H]2C2=CCC4[C@@]5(C)C[C@H](O)[C@H](O[C@@H]6O[C@H](C(=O)O)[C@@H](O)[C@H](O)[C@H]6O)[C@@](C)(C(=O)O)C5CC[C@@]4(C)[C@]2(C)CC3)O[C@@H]1C` (some centres undefined), the activity change, negative = cytotoxicity was 0.959% [at 11.6 µM].

Consider `Nc1ccn([C@@H]2C(F)=C(CO)[C@@H](O)[C@H]2O)c(=O)n1`, for which the “activity change, negative = cytotoxicity” value was -10.3%.

`Cc1nnc(C(C)C)n1C1CC2CCC(C1)N2CCC(NC(=O)C1CCC(F)(F)CC1)c1ccccc1` (centres undefined): the “activity change, negative = cytotoxicity” value is 14.3%.

Regarding `COC1CCCC/C(C)=C/C2C=C(C)C(C)C3C(CC(C)C)NC(=O)C23C(=O)C1` (centres undefined), the “activity change, negative = cytotoxicity” value was 14.2% [at 25.3 µM].

Regarding `COc1cc2c(Nc3ccc(Cl)c(Cl)c3F)ncnc2cc1OCC1C[C@@H]2CN(C)C[C@@H]2C1` (some centres undefined), the Potency was 11.2 µM (active).

In the case of `CN1CCC(c2c[nH]c3ccc(NC(=O)c4ccc(F)cc4)cc23)CC1`, the “activity change, negative = cytotoxicity” value is 17%.

`C=C1CCC2C(C)(C)CC(=O)CC2(C)C1CCC(C)CCOC(C)=O` (centres undefined): the “activity change, negative = cytotoxicity” value is 16.5% [at 38.5 µM].

For the compound `CN(NC(=O)CC(=O)NN(C)C(=S)c1ccccc1)C(=S)c1ccccc1`, the “activity change, negative = cytotoxicity” value is 1.45%.

With `CCC(=O)O[C@]1(C(=O)CCl)[C@@H](C)C[C@H]2[C@@H]3C[C@H](F)C4=CC(=O)C=C[C@]4(C)[C@@]3(F)[C@@H](O)C[C@@]21C`, the “activity change, negative = cytotoxicity” value was 5.49%.

On to `C=CCc1ccc(O[C@@H]2O[C@H](CO)[C@@H](O)[C@H](O)[C@H]2O)c(OC)c1`, for which the “activity change, negative = cytotoxicity” value was 2.22% [at 38.5 µM].

As to `CN(C)C/C=C/C(=O)Nc1ccc(C(=O)Nc2cccc(Nc3ncc(Cl)c(-c4c[nH]c5ccccc45)n3)c2)cc1`, the Potency was 0.794 µM (active).

As for `CC(=O)c1cnc2ccc(-c3cc(Cl)c(O)c(Cl)c3)nc2c1NC1CCC(CN(C)C)CC1` (centres undefined), the Potency was 1 µM (active).

Take `COc1cc(N2CCC(N(C)C)CC2)ccc1Nc1ncc(Cl)c(Nc2ccccc2P(C)(C)=O)n1`: the Potency is 7.08 µM (active).

For `Cc1nc2c(-c3cnc(N)nc3)nc(N3CCOCC3)nc2n1C(C)C`, the Potency was 1.26 µM (active).

Take `CC1=CC(=O)C[C@H]2[C@@H]1CC[C@@H](C)[C@]21CO[C@H](c2ccoc2)C1=O`: the “activity change, negative = cytotoxicity” value was -1.94% [at 38.5 µM].

Consider `NS(=O)(=O)OC[C@@H]1C[C@@H](n2ccc3c(N[C@H]4CCc5ccccc54)ncnc32)C[C@@H]1O`, for which the Potency entry is “inactive”.

With `CC(C)C1(O[C@@H]2O[C@H](CO)[C@@H](O)[C@H](O)[C@H]2O)CC=C(CO)CC1` (some centres undefined), the “activity change, negative = cytotoxicity” value is 8.17% [at 38.5 µM].

Take `Cc1cc(C)c(S(=O)(=O)N(Cc2ccc(-c3cccc(S(C)(=O)=O)c3)cc2)Cc2ccc(C(F)(F)F)o2)c(C)c1`: the “activity change, negative = cytotoxicity” value is 17.8%.

As for `CCc1nc(C(N)=O)c(Nc2ccc(N3CCC(N4CCN(C)CC4)CC3)c(OC)c2)nc1NC1CCOCC1`, the Potency is 7.08 µM (active).
